Reference: PubChem BioAssay AID463193 (University of Pittsburgh Molecular Library Screening Center, 2010)
Screen size: about 190,000 compounds; about 1,900 (1%) were called active.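 How the source made its calls: active means percentage of spot-positive cells more than 3 SD above its plate mean, without a fluorescence outlier flag or 80% toxicity; inconclusive means no clear call, values can overlap the other calls; inactive means the rest.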 Many of the other results were omitted from the sample, so actives are more common in it than they were.

Experiment: autophagy modulators in MEF cells, primary screen, imaging, high-content, MEF GFP-LC3 (AID 463193);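 on % cells with GFP-LC3 spots: spot-positive cell cutoff set from DMSO-treated cells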;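 on toxicity: cell loss after 18 h compound exposure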
Settings: MEF GFP-LC3 puncta imaging, at 10 µM; % cells with GFP-LC3 spots: stronger effect = higher value; toxicity: measured here: cell loss, nuclei count

SMILES	% cells with GFP-LC3 spots	toxicity
CCn1c(O)c(N=NC(=O)c2cccc(S(=O)(=O)N3CCCCC3)c2)c2ccccc21	17.3% (inactive)	3.19%
Cn1c(-c2ccc(F)cc2)cnc1SCC(=O)NNC(=O)Cc1ccccc1	2.62% (inactive)	-10.5%
Cc1ccc(NC(=O)NC2CCCCC2)cc1S(=O)(=O)N1CCOCC1	9.14% (inactive)	-3.67%
CCC(=O)c1ccc(OCC(O)CN2CC(C)OC(C)C2)cc1 (stereo unspecified)	5.51% (inactive)	-8.47%
CCc1ccc2c(c1)C1(NN=C(c3ccccc3)S1)C(=O)N2 (stereo unspecified)	24.9% (active)	40.3%
COc1ccc(CC(=O)Nc2ccc(C(=O)NC(C)(C)C)cc2)cc1	6.06% (inactive)	-0.0115%
N#C/C(=C/c1ccc(N2CCCCC2)o1)C(=O)NCCc1c[nH]c2ccccc12	95% (active)	-16.4%
COc1ccccc1C(c1nnnn1CC1CCCO1)N1CCN(c2ccccc2)CC1 (stereo unspecified)	0.609% (inactive)	-7.4%
Cc1cccc(N=C2NC(=O)/C(=C/c3cn(C)c4ccccc34)S2)c1	2.55% (inactive)	4.32%
Cc1cccc2cc3c(N)c(C(=O)N4CCCc5ccccc54)sc3nc12	34.9% (active)	33.8%
Cc1ccc(S(=O)(=O)N2CCCC2C(=O)OCc2nc3sc(C)c(C)c3c(=O)[nH]2)cc1 (stereo unspecified)	7.41% (inactive)	2.2%
CC(=O)c1ccc(N=C2SCCCN2C(=O)C2CCCCC2)cc1	1.47% (inactive)	-1.61%
CCC(=O)c1ccc(OCC(O)CN2CCN(c3cccc(C(F)(F)F)c3)CC2)cc1 (stereo unspecified)	13.1% (active)	8.02%
Cc1nc([N+](=O)[O-])c(NCCCO)n1Cc1ccccc1	43.4% (inactive)	4.77%
O=C(CSc1nc2ccccc2c(=O)n1CCCO)N1CCc2ccccc21	7.69% (inactive)	-0.286%
CCOC(=O)N1CCN(C(=O)CSc2nc(C)nc3c2c(=O)n(C)c(=O)n3C)CC1	12.3% (inactive)	3.6%
Nc1nonc1-c1nc2ccccc2n1Cc1ccc(F)cc1	17.1% (inactive)	0.606%
CCC(C)(C)NC(=O)C(c1ccccn1)N(C(=O)c1csnn1)c1ccccc1 (stereo unspecified)	3.17% (inactive)	14.8%
COC(=O)COc1ccc(C2NC(=O)NC(C)=C2C(=O)NCc2ccccc2)cc1OC (stereo unspecified)	0.797% (inactive)	20.4%
COC(=O)c1ccc(C(=O)Nc2cc(Cl)ccc2Cl)cc1NC(=O)c1ccccc1C	29.3% (active)	-19.2%
CCN1/C(=C/c2ccc3ccc(C)cc3[n+]2CC)Sc2ccccc21	42.4% (active)	14.3%

SMILES	% cells with GFP-LC3 spots	toxicity
CCc1nnc(NS(=O)(=O)c2ccc(NC(=S)NC(=O)c3cccs3)cc2)s1	5.87% (inactive)	-9.89%
CCc1nnc(NC(=O)/C=C/c2ccc(C)o2)s1	3.65% (inactive)	1.45%
O=C(c1ccc(F)cc1)n1cc(C(=S)N2CCOCC2)c2ccccc21	8.35% (inactive)	-13.5%
CC(=O)n1c(C=Nc2ccccc2)c(O)c2ccccc21	6.01% (inactive)	-16%
CSc1nc2ccccc2cc1/C=C(\C#N)c1ccc(Cl)cc1Cl	26.9% (active)	3.92%
COc1ccc(NC(=O)Cn2c(=O)n(Cc3ccco3)c(=O)c3ccccc32)cc1	3.23% (inactive)	-0.177%
O=[N+]([O-])c1ccc(Sc2n[nH]c(-c3ccco3)n2)nc1	0% (inactive)	4.9%
CS(=O)(=O)N(CC(=O)N/N=C/c1ccccn1)c1ccc(Oc2ccccc2)cc1	19.6% (inactive)	9.84%
COc1ccc(-n2ncc3c(N4CCc5ccccc54)ncnc32)cc1	10.6% (active)	12.2%
Cc1ccc(-n2cc(CN(C)Cc3nccn3C)c(-c3cccc(C)c3)n2)cc1	1% (inactive)	-0.155%
Cc1cc(C)cc(NC(=S)NCCCN2CCOCC2)c1	12.3% (inactive)	-2.96%
CCN1CCN(CC(=O)Nc2sc3c(c2C#N)CCC3)CC1	2.15% (inactive)	4.77%
COc1ccc(Nc2cc(C)nc(-n3nc(C)cc3C)n2)cc1	1.92% (inactive)	48.3%
COc1ccc(C(=O)OCC(=O)NCC2CCCO2)cc1[N+](=O)[O-] (stereo unspecified)	3.86% (inactive)	1.61%
OC(CNCC1CCCO1)Cn1c2ccc(Br)cc2c2cc(Br)ccc21 (stereo unspecified)	7.36% (active)	47%
O=c1[nH]c(=S)[nH]c2[nH]c(=S)[nH]c12	16.3% (inactive)	14.2%
Cc1cccn2c(=O)c(/C=C3\SC(=S)N(CC(C)C)C3=O)c(NCCCOC(C)C)nc12	83.5% (active)	1.08%
COc1cccc(Cn2cnc3c([N+](=O)[O-])c(C)c(C)cc32)c1	6.93% (active)	-2.05%
Cc1ccc(Nc2nc(CSc3nnnn3-c3ccccc3)cc(=O)[nH]2)cc1	3.58% (inactive)	2.22%
COC(=O)c1c(C)[nH]c(C)c1-c1ccc([N+](=O)[O-])cc1	18.2% (inactive)	38.9%
CC(C)NC(=O)NC(=O)CSc1nnc(-c2ccccc2F)n1N	4.07% (inactive)	-3.54%

SMILES	% cells with GFP-LC3 spots	toxicity
CC(=O)c1ccc(Oc2cc(C)nc(-n3nc(C)cc3C)n2)cc1	22.7% (active)	52.9%
Cc1cc(C)n(-c2cc(Oc3ccccc3)ncn2)n1	4.54% (inactive)	-5.5%
COc1ccc(Nc2ncc(F)c(N3CCOCC3)n2)cc1	7.22% (inactive)	8.68%
Cc1ccc(Nc2cc(C)nc3c(C)ccc([N+](=O)[O-])c23)cc1	9.29% (inactive)	15.4%
CC(=O)/C(=N\Nc1ccc(Cl)cc1Cl)Sc1cccc2cccnc12	80.1% (active)	-7.61%
O=C(c1cccc(C(=O)N2CCN(c3ccc(F)cc3)CC2)c1)N1CCN(c2ccc(F)cc2)CC1	13% (inactive)	-26%
Cc1cc([N+](=O)[O-])nn1Cc1ccc(F)cc1	11.8% (inactive)	3.65%
CCOC(=O)C1CCCN(C(=O)c2cncc(Br)c2)C1 (stereo unspecified)	9.51% (inactive)	4.79%
N#C/C(=C\C1=C(N2CCOCC2)C(=C\c2ccccc2)/CC1)C(=O)Nc1ccccc1F	94.8% (active)	9.15%
N#Cc1ccsc1NC(=O)CN1CCN(S(=O)(=O)c2cc(Cl)ccc2Cl)CC1	7.41% (inactive)	41.3%
CN(c1ccccc1)c1ccc(/C=c2\s/c(=C(/C#N)C(=O)C(C)(C)C)n(Cc3ccco3)c2=O)cc1	71.3% (active)	-2.03%
O=C(CSc1cccc2cccnc12)N/N=C/c1cccnc1	16.6% (inactive)	24.2%
CCOc1ccc(N(CC(=O)NCCc2ccc(OC)cc2)S(C)(=O)=O)cc1	1.57% (inactive)	-14.4%
Cc1cccc(Cn2cnc3c(N)c(C)c(C)cc32)c1	1.71% (inactive)	1.99%
COc1ccc(OC)c(N=Cc2c(O)[nH]c3ccccc23)c1	30.3% (active)	10.8%
CCOC(=O)CC(=O)CSc1nc(-c2ccccc2)cc(-c2ccc(Cl)cc2)c1C#N	3.63% (inactive)	-4.4%
CCCCN1C(=O)/C(=C/C=C2/C=Cc3ccccc3N2CC)SC1=S	36.6% (active)	17.1%
Cc1cccc(N(C(=O)Cc2cccs2)C(C(=O)NCc2ccco2)c2ccncc2)c1 (stereo unspecified)	0.45% (inactive)	4.04%
Cc1ccc(NC(=O)C(=O)NCc2ccc(/C=N/NC(=O)c3c(C)nc4cc(C)ccn34)o2)cc1	7.6% (inactive)	-9.46%
Cc1ccc(Cl)cc1N1CCN(C(=O)c2cccc3c(=O)c(C)c(-c4ccccc4)oc23)CC1	3.68% (inactive)	9.69%
CCC(C)NC(=O)/C=C/c1ccc(S(=O)(=O)NCc2ccco2)cc1 (stereo unspecified)	13.9% (inactive)	-4.92%

SMILES	% cells with GFP-LC3 spots	toxicity
Cn1c(N)c(C(=O)COC(=O)c2cnc(Cl)c(Cl)c2)c(=O)n(C)c1=O	0.712% (inactive)	15.7%
CCOC(=O)c1[nH]c2c(c1C)C(=O)CC(c1ccc(N(C)C)cc1)C2 (stereo unspecified)	2.24% (inactive)	-7.4%
CN1CCN(NC(=O)c2ccc(S(=O)(=O)N3CCCCCC3)cc2)CC1	1.83% (inactive)	28%
Cn1cc(-c2ccccc2)cc(C#N)c1=O	1.72% (inactive)	2.28%
Fc1cccc2ncnc(OCc3ccccc3)c12	3.59% (inactive)	-3.11%
COc1ccc2c(c1)CCc1c(C(=O)Nc3c(C)n(C)n(-c4ccccc4)c3=O)noc1-2	10.1% (inactive)	17.1%
CC[C@H]1OC(=O)[C@H](C)[C@@H](O[C@H]2C[C@@](C)(OC)[C@@H](O)[C@H](C)O2)[C@H](C)[C@@H](O[C@@H]2O[C@H](C)C[C@H](N(C)C)[C@H]2O)[C@](C)(O)C[C@@H](C)[C@@H]2N[C@@H](COCCOC)O[C@H]([C@H]2C)[C@]1(C)O	10.6% (inactive)	20.5%
CN(C)/N=C/c1cc(Cl)cc([N+](=O)[O-])c1O	9.47% (inactive)	-11.7%
COc1ccc(OC)c(S(=O)(=O)NCCC(C)C)c1	7.62% (inactive)	7.42%
CCn1c(-c2cc(OC)ccc2OC)csc1=Nc1c(C)n(C)n(-c2ccccc2)c1=O	12.4% (active)	-0.744%
COc1ccc2c(c1)CCc1c(C(=O)N3CCc4ccccc4C3)noc1-2	1.3% (inactive)	5.85%
O=C(OCC(=O)N1CCN(C(=O)c2ccco2)CC1)c1ccccc1Cc1ccccc1	7.07% (inactive)	4.3%
COC(=O)NNC1=CC(=O)CC(C)(C)C1	0.796% (inactive)	-6.02%
C/C(=N/O)c1ccc(N2C(=O)C3C4C=CC(C3C2=O)C2C3C(=O)N(c5ccc(/C(C)=N/O)cc5)C(=O)C3C42)cc1 (stereo unspecified)	11.7% (inactive)	14.4%
COC(=O)c1ccc(NC(=O)c2cc(Cl)ccc2OC)cc1	0.193% (inactive)	-8.44%
COc1ccc(N=Cc2c(O)[nH]c3ccccc23)cc1OC	20.4% (inactive)	0.85%
CCNC(=O)COC(=O)/C=C/c1c(C)nn(Cc2cccc(OC)c2)c1Cl	10.7% (inactive)	15.5%
CSc1ccc(/C=N\NC(=O)CC(=O)NC(C)C)cc1	3.73% (inactive)	6.35%
CCCCNC(=O)CCn1c(=O)c2ccccc2n(Cc2cc(C)ccc2C)c1=O	8.22% (inactive)	-3.52%
CCc1nnc(NS(=O)(=O)c2ccc(NS(=O)(=O)c3ccccc3)cc2)s1	1.63% (inactive)	20.8%
